Among the data in PubChem BioAssay (NCATS) are Potency values, retold here.

Each structure is given as a SMILES string. Records with an inconclusive call do not appear. A call without a number means that no potency is given here. The source made the active and inactive calls. Calls follow the shape of the dose curve; as a rule, active = well fitted inhibition curve with a large enough effect; inconclusive = small, poorly fitted or top-dose-only effect; inactive = no such curve, though single readings can be large or run the other way. Peptide text beside a SMILES is read from it.
Potency is read from the fitted curve at half-maximal effect.

Protein phosphatase 1D (Homo sapiens), sequence (O15297 whole entry, looked up): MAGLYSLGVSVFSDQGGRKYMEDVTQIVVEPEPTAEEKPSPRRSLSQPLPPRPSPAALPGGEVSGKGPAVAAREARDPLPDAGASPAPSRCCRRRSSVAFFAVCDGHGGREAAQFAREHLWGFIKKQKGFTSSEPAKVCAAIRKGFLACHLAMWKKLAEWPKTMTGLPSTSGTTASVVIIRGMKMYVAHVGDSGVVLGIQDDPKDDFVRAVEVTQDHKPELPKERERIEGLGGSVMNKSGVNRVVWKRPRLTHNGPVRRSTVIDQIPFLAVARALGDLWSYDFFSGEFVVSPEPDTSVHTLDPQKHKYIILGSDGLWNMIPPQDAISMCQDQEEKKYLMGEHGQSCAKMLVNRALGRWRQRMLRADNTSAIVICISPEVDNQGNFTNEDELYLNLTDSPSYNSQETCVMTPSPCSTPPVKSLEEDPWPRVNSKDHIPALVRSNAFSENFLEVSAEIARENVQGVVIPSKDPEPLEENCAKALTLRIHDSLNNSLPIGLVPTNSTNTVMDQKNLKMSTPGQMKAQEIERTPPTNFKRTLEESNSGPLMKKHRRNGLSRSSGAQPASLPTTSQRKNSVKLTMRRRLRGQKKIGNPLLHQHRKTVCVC

This experiment deals with Protein phosphatase 1D (Homo sapiens) (UniProt O15297). Put plainly: RapidFire Mass Spectrometry qHTS Assay for Modulators of WT P53-Induced Phosphatase 1 (WIP1) (AID 1347424). Particulars: WIP1 dephosphorylation of phosphopeptide, RapidFire MS; series mostly up to 63 µM. The source says:
Assay Provider (PI): Nathan Coussens Ph. D.
National Center for Advancing Translational Sciences (NCATS), Rockville, MD
National Institute of Health (NIH), Bethesda, Maryland
WT P53-Induced Phosphatase 1 (WIP1) is a member of the magnesium-dependent serine/threonine protein phosphatase (PPM) family and is induced by P53 in response to DNA damage. In several human cancers, the WIP1 protein is overexpressed, which is generally associated with a worse prognosis. Although WIP1 is an attractive therapeutic target, no potent, selective, and bioactive small-molecule modulator with favorable pharmacokinetics has been reported. Phosphatase enzymes are among the most challenging targets for small molecules because of the difficulty of achieving both modulator selectivity and bioavailability. Another major obstacle has been the availability of robust and physiologically relevant phosphatase assays that are suitable for high-throughput screening.
Here, we describe two orthogonal biochemical WIP1 activity assays that utilize phosphopeptides from native WIP1 substrates. We optimized a RapidFire MS assay to quantify the enzymatically dephosphorylated peptide reaction product in a 384-well format. Additionally, a redshifted Rhodamine-PBP fluorescence assay was optimized in a 1,536-well format to enable real-time WIP1 activity measurements through the detection of the orthogonal reaction product, Pi. We validated these two optimized assays by quantitative high-throughput screening against the National Center for Advancing Translational Sciences (NCATS) Pharmaceutical Collection and used secondary assays to confirm and evaluate inhibitors identified in the primary screen.
SEQUENCE No. (e.g., 1, 2, 3, etc.); […] (e.g., Cells, Incubation, Reagent, etc.); VALUE; DESCRIPTION
1; Reagent; 50 uL; dispensed assay buffer: 0.1% formic acid in water (10 uL : 40 uL) solution in column 1
3; Library Compounds; 63 nL; library compounds in DMSO, columns 3-24
4; Control Compounds; 63 nL; DMSO in wells I-P, columns 1-2, GSK830371 (10 uM, final) in wells A-H, column 2
5; Time; 1 hr; incubation
6; Substrate; 2 uL; VEPPL-pS-QETFS (10 uM) in assay buffer, column 2-24
7; Time; 5 min; incubation
8; Reagent; 2 uL; 0.5% formic acid in water, columns 2-24
9; Reagent; 38 uL; VEPPL-S-QETF*S in 0.1% formic acid, columns 2-24
10; Detection; mass spec; RapidFire mass spectrometry
NOTES (numbers refer to sequence above)
1, 2, 6; dispensed reagent in White Nunc 384-well PP microplates (264573); assay buffer: 50 mM Tris-HCl pH 7.5, 30 mM MgCl2, 1 mM TCEP, 0.1 mM EGTA, 75 ug/mL BSA.
2, 6, 8, 9; Dispensed with BioRaptr (Beckman Coulter)
2, 6, 9; Final concentrations: 10 nM WIP1; 2 uM VEPPL-pS-QETFS; 1 uM VEFFL-S-QETF*S
3 & 4; Kalypsys Pintool transfer (Wako USA), Tip wash sequence: water, DMSO, methanol, 20 sec vacuum dry.
5 & 7; incubation at room temperature
10; RapidFire mass spectrometry read using the Agilent RapidFire 360 (Clausse, 2019)
Clausse V, et al. Physiologically relevant orthogonal assay for the discovery of small-molecule modulators of WIP1 […] in high-throughput screens. J Biol Chem. 2019, 294(46): 17654-17668. doi:10.1074/jbc.RA119.010201
In general terms: In qHTS, concentration-response curves come from the screen itself.
In the case of `Cc1cc2cc3c(C)cc(=O)oc3c(C)c2o1`, the Potency result was “inactive”.

`Cc1c(C(=O)NN2CCCCC2)nn(-c2ccc(Cl)cc2Cl)c1-c1ccc(Cl)cc1`: the Potency result was “inactive”.

As to `COC(=O)N[C@H](C(=O)N[C@@H](Cc1ccccc1)[C@@H](O)CN(Cc1ccc(-c2ccccn2)cc1)NC(=O)[C@@H](NC(=O)OC)C(C)(C)C)C(C)(C)C`, the Potency result is “inactive”.

In the case of `Cc1ccc(C(=O)c2cc(O)c(O)c([N+](=O)[O-])c2)cc1`, the Potency entry is “inactive”.

For the compound `O=C(O)c1cccc(-c2noc(-c3ccccc3F)n2)c1`, the Potency result was “inactive”.

For `CCCOc1ccc2nc(NC(=O)OC)[nH]c2c1`, the Potency entry is “inactive”.

As to `CC1(C)NC(=O)N(c2ccc([N+](=O)[O-])c(C(F)(F)F)c2)C1=O`, the Potency entry was “inactive”.

For `Cc1cc(=O)c2c(O)c3c(O)cc(=O)c4c3c3c(cc(O)c1c23)C(C)(C)C=4O`, the Potency entry is “inactive”.

Regarding `COC(=O)C1=C(C)NC(C)=C(C(=O)OC(C)C)C1c1cccc2nonc12` (stereo not given), the Potency entry was “inactive”.

Take `O=C(O)c1cc(=O)c2c(OCC(O)COc3cccc4oc(C(=O)O)cc(=O)c34)cccc2o1`: the Potency result was “inactive”.

With `Cc1nc(-c2ccc(OCC(C)C)c(C#N)c2)sc1C(=O)O`, the Potency entry was “inactive”.

Turning to `C=CCc1cc(OC)c(O)c(C(=O)NCCO)c1`, the Potency result is “inactive”.

As for `CC(C)[C@H](N)C(=O)OCCOCn1cnc2c(=O)[nH]c(N)nc21`, the Potency result is “inactive”.

For the compound `Nc1ncn([C@H]2C[C@H](O)[C@@H](CO)O2)c(=O)n1`, the Potency entry was “inactive”.

Consider `Cc1c(OCC(F)(F)F)ccnc1CS(=O)c1nc2ccccc2[nH]1` (stereo not given), for which the Potency entry is “inactive”.

In the case of `COCCCOc1ccnc(CS(=O)c2nc3ccccc3[nH]2)c1C` (stereo not given), the Potency entry is “inactive”.

In the case of `C=C(c1ccc(C(=O)O)cc1)c1cc2c(cc1C)C(C)(C)CCC2(C)C`, the Potency is 4.47 µM (active).

Turning to `COC(=O)[C@H](Cc1ccccc1)NC(=O)[C@@H](N)CC(=O)O` (H-Asp-Phe-OMe), the Potency result is “inactive”.

For the compound `Clc1ccc(C(Cn2ccnc2)OCc2ccsc2Cl)c(Cl)c1` (stereo not given), the Potency entry was “inactive”.

Consider `CCC1=C(C)CN(C(=O)NCCc2ccc(S(=O)(=O)NC(=O)NC3CCC(C)CC3)cc2)C1=O` (stereo not given), for which the Potency result is “inactive”.

Turning to `CCN(CC)C(=S)SSC(=S)N(CC)CC`, the Potency entry was “inactive”.

Consider `CN(C)C(=O)COC(=O)Cc1ccc(OC(=O)c2ccc(N=C(N)N)cc2)cc1`, for which the Potency entry is “inactive”.

`NC(=O)Cc1cccc(C(=O)c2ccccc2)c1N`: the Potency result is “inactive”.

For the compound `O=C(OC1C[C@H]2CC[C@@H](C1)[N+]21CCCC1)C(O)(c1ccccc1)c1ccccc1` (stereo not given in full), the Potency entry is “inactive”.

In the case of `CCCCC(CC)COC(=O)C(C#N)=C(c1ccccc1)c1ccccc1` (stereo not given), the Potency entry was “inactive”.

Regarding `COc1cc(C(C)=O)ccc1OCCCN1CCC(c2noc3cc(F)ccc23)CC1`, the Potency entry was “inactive”.

Turning to `Cc1ccc(Nc2nccc(N(C)c3ccc4c(C)n(C)nc4c3)n2)cc1S(N)(=O)=O`, the Potency entry is “inactive”.

Consider `Cc1cccc(C)c1OCC(=O)N[C@@H](Cc1ccccc1)[C@@H](O)C[C@H](Cc1ccccc1)NC(=O)[C@H](C(C)C)N1CCCNC1=O`, for which the Potency result was “inactive”.

`S=c1nc[nH]c2nc[nH]c12`: the Potency entry is “inactive”.

Consider `Cc1nc2n(c(=O)c1CCN1CCC(c3noc4cc(F)ccc34)CC1)CCCC2`, for which the Potency entry is “inactive”.

For the compound `Cc1cc(C2CCCCC2)n(O)c(=O)c1`, the Potency result is “inactive”.

As to `CCN(CC)CCOc1ccc(Cc2ccccc2)cc1`, the Potency result is “inactive”.

For the compound `CC1Cc2ccccc2N1NC(=O)c1ccc(Cl)c(S(N)(=O)=O)c1` (stereo not given), the Potency result was “inactive”.

Regarding `Cc1ncc([N+](=O)[O-])n1CC(C)O` (stereo not given), the Potency entry is “inactive”.

As for `O=C1CCc2ccc(OCCCCN3CCN(c4cccc(Cl)c4Cl)CC3)cc2N1`, the Potency entry is “inactive”.

Take `CC1=C(C)C(=O)C(C(CCCCCC(=O)O)c2ccccc2)=C(C)C1=O` (stereo not given): the Potency result is “inactive”.

As to `CCOC(=O)c1c(C)n(C)c2ccc(O)cc12`, the Potency entry is “inactive”.

`CC(S)C(=O)NCC(=O)O` (stereo not given): the Potency result is “inactive”.

On to `Oc1ccc(OCc2ccccc2)cc1`, for which the Potency entry is “inactive”.

`O=C(NCCO[N+](=O)[O-])c1cccnc1`: the Potency entry is “inactive”.
